Results from PubChem BioAssay (Tox21).
Records with an inconclusive call do not appear. A call without a number means that no potency is given here. Values without a mark were called inactive. The source made the active and inactive calls. Calls follow the shape of the dose curve; as a rule, active = well fitted curve in the direction sought with a large enough effect in the repeat runs; inconclusive = weak or mixed curves; inactive = no such curve, though single readings can be large; an effect the other way counts as inactive or inconclusive.

Assays:
[1] = qHTS assay to identify small molecule agonists of the RXR signaling pathway - cell viability counter screen (AID 1159529);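 also: HEK 293T cells carrying an RXR-alpha UAS beta-lactamase reporter; series mostly up to about 77 µM; nearly all actives have a fitted effect of over 50% in size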
Procedure, shortened: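 HEK 293T RXRa-bla cells, 2% CS-FBS; 5 h settle; cpd 16 h 37 C, 5% CO2; CellTiter-Glo 30 min RT, luminescence. Tetraoctyl ammonium bromide as positive control.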

[2] = qHTS assay to identify small molecule antagonists of the retinoid acid receptor (RAR) signaling pathway - cell viability counter screen (AID 1159551); also: nearly all actives have a fitted effect of over 35% in size; also: potency is read from the fitted curve at half-maximal effect
Procedure, shortened: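 ATP-based viability, C3RL4 cells, 6 h at 37 C with 1 uM final retinol co-added after compound; luminescence read 30 min post CellTiter-Glo, RT.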

[3] = qHTS assay to identify small molecule antagonists of the retinoic acid receptor (RAR) signaling pathway (AID 1159552; also: nearly all actives have a fitted effect of over 50% in size; also: potency is read from the fitted curve at half-maximal effect)
Procedure, shortened: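 Cells of the C3RL4 line were seeded, incubated overnight, then dosed with compounds in DMSO followed immediately by retinol (1 uM final). Six hours later luciferase detection reagent went in; signal was measured after 30 min at RT.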

[4] = qHTS assay to identify small molecule agonists of the retinoic acid receptor (RAR) signaling pathway (AID 1159553); also: potency is read from the fitted curve at half-maximal effect
Procedure, shortened: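 Quantitative high-throughput format: the Tox21 10K library was tested on C3RL4 RARE-luciferase cells for 6 hr at 37 C and 5% CO2, with luminescence measured after a 30 min room-temperature reagent step.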

In the case of O=C1NC(=O)c2cccc3cccc1c23, the Potency [1] is reported as “inactive”, the Potency [2] is reported as “inactive” and the Potency [3] is reported as “inactive”.

With COC(OC)OC the Potency [1] was “inactive”, the Potency [2] was “inactive” and the Potency [3] was “inactive”.

With CC(C)N=C=NC(C)C the Potency [1] was “inactive”, the Potency [2] was “inactive” and the Potency [3] was “inactive”.

For CCOC(=O)c1c(N)sc2c1CCN(Cc1ccccc1)C2, the Potency [1] was “inactive”, the Potency [2] was “inactive” and the Potency [3] was “inactive”.

With CCN(Cc1cccc(S(=O)(=O)O)c1)c1ccc(C(=C2C=CC(=[N+](CC)Cc3cccc(S(=O)(=O)O)c3)C=C2)c2ccccc2S(=O)(=O)[O-])cc1 the Potency [1] was “inactive”, the Potency [2] was 15.4 µM (active) and the Potency [3] was 13.7 µM (active).

In the case of Cc1c(C2(c3cc(Br)c(O)c(Br)c3C)OS(=O)(=O)c3ccccc32)cc(Br)c(O)c1Br, the Potency [1] is reported as “inactive”, the Potency [2] is reported as 7.47 µM (active) and the Potency [3] is reported as 13.3 µM (active).

With CCCC(=O)OC(=O)CCC the Potency [1] was “inactive”, the Potency [2] was “inactive” and the Potency [3] was “inactive”. For the same molecule, the Potency [4] was “inactive”.

With O=C1OC(=O)c2c(Br)c(Br)c(Br)c(Br)c21 the Potency [1] was “inactive”, the Potency [2] was “inactive” and the Potency [3] was “inactive”. The Potency [4] was “inactive”.

In the case of COc1ccc(-c2cc(=S)ss2)cc1, the Potency [1] is reported as “inactive”, the Potency [2] is reported as “inactive” and the Potency [3] is reported as “inactive”. The Potency [4] was 26.6 µM (active).

For O=S(=O)(Cl)c1c(Cl)cccc1Cl, the Potency [1] was “inactive”, the Potency [2] was “inactive” and the Potency [3] was “inactive”. For the same molecule, the Potency [4] was “inactive”.

In the case of CC1CCCC(=O)C1=O (centres undefined), the Potency [1] is reported as “inactive”, the Potency [2] is reported as “inactive” and the Potency [3] is reported as “inactive”. For the same molecule, the Potency [4] was “inactive”.

In the case of CCCCC(CC)COS(=O)(=O)O (centres undefined), the Potency [1] is reported as “inactive”, the Potency [2] is reported as “inactive” and the Potency [3] is reported as “inactive”. For the same molecule, the Potency [4] was “inactive”.

With CSCC[C@H](NC(=O)[C@H](Cc1c[nH]c2ccccc12)NC(=O)CCNC(=O)OC(C)(C)C)C(=O)N[C@@H](CC(=O)O)C(=O)N[C@@H](Cc1ccccc1)C(N)=O the Potency [1] was “inactive”, the Potency [2] was “inactive” and the Potency [3] was “inactive”. For the same molecule, the Potency [4] was “inactive”.

With CCCCCCOC(=O)CCCCC the Potency [1] was “inactive”, the Potency [2] was “inactive” and the Potency [3] was “inactive”.

For C=CCOC(=O)COCCC(C)C, the Potency [1] was “inactive”, the Potency [2] was “inactive” and the Potency [3] was “inactive”. For the same molecule, the Potency [4] was “inactive”.

In the case of CCCCCCCC(=O)OCCCCCC, the Potency [1] is reported as “inactive”, the Potency [2] is reported as “inactive” and the Potency [3] is reported as “inactive”. The Potency [4] was “inactive”.

In the case of CSSc1ccoc1C, the Potency [1] is reported as “inactive”, the Potency [2] is reported as “inactive” and the Potency [3] is reported as “inactive”. For the same molecule, the Potency [4] was 0.0431 µM (active).

For CC(C(=O)O)c1ccc(C(=O)c2cccs2)cc1 (centres undefined), the Potency [1] was “inactive”, the Potency [2] was “inactive” and the Potency [3] was “inactive”. The Potency [4] was “inactive”.

For CCC(CO)(CO)CO, the Potency [1] was “inactive”, the Potency [2] was “inactive” and the Potency [3] was “inactive”. The Potency [4] was “inactive”.
